# Measured values published in PubChem BioAssay.
# Calls of active or inactive are those of the source.
# How the values were obtained:
# [1] = anti-His antibody binders, primary screen, artefact control for SMM control protein annotation, biochemical, small-molecule microarray, 635 nm fluorescence (AID 1128); conditions: anti-His Alexa647 antibody binding, higher = more signal;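 note: score merges feature fluorescence with signal-to-noise for each printed compound spot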
# [2] = system: Human papillomavirus type 1a E7 protein (residues 1-88); test: HPV1a E7 small-molecule binders, primary screen, biochemical, small-molecule microarray, residues 1-88, 635 nm (AID 1129); conditions: small-molecule microarray binding, fluorescence 635 nm; higher = more signal
# [3] = biological target: Focal adhesion kinase 1 (Homo sapiens) (UniProt Q05397); test: small-molecule microarray binders of FAK, primary screen, biochemical, 635/667 nm fluorescence, BSA, DTT (AID 1130); conditions: PTK2 binding, 635 nm fluorescence, higher = more signal;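 note: composite of spot emission at 667 nm and signal to noise over triplicate slides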
# Sequence of Focal adhesion kinase 1 (Homo sapiens) (Q05397 whole entry, looked up): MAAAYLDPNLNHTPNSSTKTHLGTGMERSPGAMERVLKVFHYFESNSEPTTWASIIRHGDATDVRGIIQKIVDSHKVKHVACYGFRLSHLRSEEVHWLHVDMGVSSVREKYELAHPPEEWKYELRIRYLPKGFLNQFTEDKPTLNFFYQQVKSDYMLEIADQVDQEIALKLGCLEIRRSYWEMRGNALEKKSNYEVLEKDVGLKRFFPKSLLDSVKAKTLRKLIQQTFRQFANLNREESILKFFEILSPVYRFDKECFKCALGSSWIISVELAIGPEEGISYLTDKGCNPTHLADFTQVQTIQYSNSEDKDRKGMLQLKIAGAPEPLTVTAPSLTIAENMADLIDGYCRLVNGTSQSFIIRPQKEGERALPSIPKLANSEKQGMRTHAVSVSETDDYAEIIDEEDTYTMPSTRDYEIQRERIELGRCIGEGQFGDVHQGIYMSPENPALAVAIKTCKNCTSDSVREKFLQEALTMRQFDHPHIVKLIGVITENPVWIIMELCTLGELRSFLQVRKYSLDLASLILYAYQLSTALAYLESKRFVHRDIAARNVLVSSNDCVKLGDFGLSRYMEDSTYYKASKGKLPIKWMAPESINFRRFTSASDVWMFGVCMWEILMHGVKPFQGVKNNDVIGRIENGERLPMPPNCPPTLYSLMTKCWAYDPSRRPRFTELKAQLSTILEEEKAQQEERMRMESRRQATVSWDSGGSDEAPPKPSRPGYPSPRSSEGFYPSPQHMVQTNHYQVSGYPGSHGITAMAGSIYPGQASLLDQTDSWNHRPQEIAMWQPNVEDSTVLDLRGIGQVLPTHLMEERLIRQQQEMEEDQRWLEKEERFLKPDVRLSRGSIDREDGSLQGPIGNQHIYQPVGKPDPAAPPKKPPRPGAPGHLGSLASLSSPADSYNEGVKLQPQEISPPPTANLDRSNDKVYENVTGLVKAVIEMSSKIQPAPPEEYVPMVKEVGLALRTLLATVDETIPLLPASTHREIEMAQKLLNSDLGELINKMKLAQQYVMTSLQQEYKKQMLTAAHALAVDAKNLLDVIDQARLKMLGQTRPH
# [4] = system: Fibrinogen (Alexa647-labelled); test: fibrinogen binders on compound microarrays, profiling panel, artefact control for SMM control-protein annotation, biochemical, small-molecule microarray, 635/667 nm fluorescence (AID 1131); conditions: fibrinogen-A647 binding fluorescence, higher = more signal;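 note: z-score merges 667 nm fluorescence with per-spot signal-to-noise over triplicate slides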
# [5] = biological target: Follistatin (Homo sapiens) (UniProt P19883); test: follistatin binders on small-molecule microarrays, primary screen, biochemical, small-molecule microarray, 635/667 nm fluorescence (AID 1132); conditions: FST binding, 635 nm fluorescence, higher = more signal
# Sequence of Follistatin (Homo sapiens) (P19883 whole entry, looked up): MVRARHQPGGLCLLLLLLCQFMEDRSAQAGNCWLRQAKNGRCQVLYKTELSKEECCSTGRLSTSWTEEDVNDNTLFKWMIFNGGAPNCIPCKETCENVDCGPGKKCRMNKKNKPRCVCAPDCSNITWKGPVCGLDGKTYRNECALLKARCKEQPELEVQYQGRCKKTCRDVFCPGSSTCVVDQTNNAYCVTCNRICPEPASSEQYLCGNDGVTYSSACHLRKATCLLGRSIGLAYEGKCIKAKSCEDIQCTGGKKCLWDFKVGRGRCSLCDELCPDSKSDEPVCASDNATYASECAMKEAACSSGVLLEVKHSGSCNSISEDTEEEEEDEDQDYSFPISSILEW
# [6] = biological target: Fibroblast growth factor 2 (Homo sapiens) (UniProt P09038); test: FGF2 binders on small-molecule microarrays, primary screen, biochemical, small-molecule microarray, 635/667 nm fluorescence (AID 1133); conditions: small-molecule microarray binding, FGF2, fluorescence 635/667; higher = more signal
# Sequence of Fibroblast growth factor 2 (Homo sapiens) (P09038 whole entry, looked up): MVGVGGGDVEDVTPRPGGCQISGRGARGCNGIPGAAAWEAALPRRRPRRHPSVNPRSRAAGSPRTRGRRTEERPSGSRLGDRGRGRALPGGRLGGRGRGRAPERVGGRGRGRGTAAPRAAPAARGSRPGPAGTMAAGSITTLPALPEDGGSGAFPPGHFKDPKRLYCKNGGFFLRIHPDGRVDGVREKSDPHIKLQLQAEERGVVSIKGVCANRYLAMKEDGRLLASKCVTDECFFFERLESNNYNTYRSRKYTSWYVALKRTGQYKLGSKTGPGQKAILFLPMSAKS
# [7] = mitochondrial membrane potential change in A549 cells, profiling panel, cell-based, JC-1 fluorescence, basal, 24 h, 100 nL (AID 1138); conditions: higher = more signal;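 note: A549 lung adenocarcinoma cells under basal conditions with no added stimulus; test concentration not given here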
# Lefty1 = Lefty1 binders on small-molecule microarrays, primary screen, biochemical, small-molecule microarray, 635/667 nm fluorescence (AID 1139); conditions: small-molecule microarray binding, fluorescence 635/667; higher = more signal
# [8] = system: wheat germ agglutinin (Triticum aestivum), Alexa647-labelled; test: wheat germ agglutinin binders on compound microarrays, profiling panel, artefact control for SMM control-protein annotation, biochemical, small-molecule microarray, 635/667 nm fluorescence (AID 1140); conditions: WGA-A647 binding, 635 nm fluorescence, higher = more signal;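 note: score merges 667 nm feature emission with signal to noise over triplicate slides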
# [9] = biological target: Luciferin 4-monooxygenase (Photinus pyralis) (UniProt P08659); test: firefly luciferase enzyme inhibitors, primary screen, biochemical, luminescence, purified enzyme, 2006 set (AID 1141); conditions: SteadyGlo luminescence, 30 min, higher = more signal, called active from +8 up or from −8 down;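 note: cell-free assay with purified firefly luciferase at 100 ng per well in PBS; test concentration not given here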
# Sequence of Luciferin 4-monooxygenase (Photinus pyralis) (P08659 whole entry, looked up): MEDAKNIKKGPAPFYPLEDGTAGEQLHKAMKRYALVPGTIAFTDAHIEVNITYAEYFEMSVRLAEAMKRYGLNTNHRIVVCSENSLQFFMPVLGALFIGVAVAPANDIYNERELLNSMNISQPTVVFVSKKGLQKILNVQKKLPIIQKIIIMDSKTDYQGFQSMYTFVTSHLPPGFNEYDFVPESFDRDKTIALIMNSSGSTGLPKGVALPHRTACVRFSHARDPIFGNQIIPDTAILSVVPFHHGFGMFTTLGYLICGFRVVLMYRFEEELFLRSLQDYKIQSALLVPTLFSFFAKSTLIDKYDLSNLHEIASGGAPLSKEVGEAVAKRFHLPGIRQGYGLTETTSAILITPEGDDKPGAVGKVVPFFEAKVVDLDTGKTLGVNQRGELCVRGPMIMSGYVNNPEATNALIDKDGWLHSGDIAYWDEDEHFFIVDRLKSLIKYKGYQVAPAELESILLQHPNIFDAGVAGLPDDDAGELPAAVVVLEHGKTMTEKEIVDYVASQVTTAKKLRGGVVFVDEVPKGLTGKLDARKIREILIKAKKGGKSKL
# [10] = system: Wnt5a (protein binding on small-molecule microarray); test: Wnt5a binders on small-molecule microarray, primary screen, biophysical, 635/667 nm fluorescence (AID 1142); conditions: 635 nm fluorescence, higher = more signal;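 note: fluorescence read at 667 nm with signal to noise per printed feature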
# [11] = cell viability in Huh7 cells, primary screen, cytotoxicity control for HCV replication inhibitor project, CellTiter-Glo luminescence, basal, 48 h (AID 1143); conditions: Huh7 HCV replicon, higher = more signal, called active from +8 up or from −8 down;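 note: Huh7 hepatoma cells carrying a hepatitis C replication reporter with no stimulus; test concentration not given here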
# [12] = CREB reporter modulators without forskolin, primary screen, cell-based, PC12, CRE-LacZ reporter, unstimulated (AID 1145); conditions: no forskolin, luminescence, 4.5 h, higher = more signal, called active from +8 up or from −8 down
# [13] = CREB reporter modulators under forskolin, primary screen, cell-based, PC12, CRE-LacZ reporter, forskolin-stimulated (AID 1146); conditions: luminescence, 4.5 h, higher = more signal, called active from +8 up or from −8 down;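 note: PC12 cells with 6xCRE LacZ reporter stimulated by forskolin 10 µM; beta-galactosidase reporter signal reflecting CREB driven transcription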
# [14] = biological target: Streptavidin (Streptomyces avidinii) (UniProt P22629); test: streptavidin binders on small-molecule microarray, primary screen, artefact control for SMM compound annotation, biophysical, 635/667 nm fluorescence (AID 1147); conditions: streptavidin binding, higher = more signal;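 note: signal reflects streptavidin binding to arrayed compounds as a control protein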
# Sequence of Streptavidin (Streptomyces avidinii) (P22629 whole entry, looked up): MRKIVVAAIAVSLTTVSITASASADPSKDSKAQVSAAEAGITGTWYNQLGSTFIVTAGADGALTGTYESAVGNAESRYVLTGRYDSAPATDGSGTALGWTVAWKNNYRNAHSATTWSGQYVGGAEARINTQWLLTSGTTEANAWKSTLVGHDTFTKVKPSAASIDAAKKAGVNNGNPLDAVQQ
# [15] = small-molecule binders of probe aInhba, primary screen, biochemical, small-molecule microarray, 635/667 nm fluorescence (AID 1148); conditions: higher = more signal;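 note: score merges 667nm spot fluorescence with signal-to-noise for antibody binding to printed compounds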
# Torsin-1A (Homo sapiens) [16] = biological target: Torsin-1A (Homo sapiens) (UniProt O14656); test: torsin A binders from cell lysate, primary screen, small-molecule microarray, wild-type, 635/667 nm (AID 1149); conditions: COS7 hTOR1A-WT lysate, 635 nm fluorescence, higher = more signal
# Sequence of Torsin-1A (Homo sapiens) (O14656 whole entry, looked up): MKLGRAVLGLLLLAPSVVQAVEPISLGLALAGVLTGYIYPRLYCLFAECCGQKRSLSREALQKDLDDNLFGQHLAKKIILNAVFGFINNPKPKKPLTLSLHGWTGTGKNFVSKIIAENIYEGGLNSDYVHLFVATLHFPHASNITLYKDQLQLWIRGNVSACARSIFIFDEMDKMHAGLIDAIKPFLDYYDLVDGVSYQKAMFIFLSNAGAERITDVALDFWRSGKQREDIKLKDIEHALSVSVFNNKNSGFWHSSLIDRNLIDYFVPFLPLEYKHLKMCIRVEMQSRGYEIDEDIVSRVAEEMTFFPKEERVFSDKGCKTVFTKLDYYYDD
# Torsin-1A (Homo sapiens) [17] = biological target: Torsin-1A (Homo sapiens) (UniProt O14656); test: small-molecule binders of mutant TOR1A in lysate, primary screen, cell lysate, small-molecule microarray, COS7 lysate, 635/667 nm fluorescence (AID 1150); conditions: COS7 hTOR1A mutant lysate, 635 nm fluorescence, higher = more signal;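 note: score pools 667 nm emission and signal to noise measuring lysate protein binding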
# [18] = system: Sonic hedgehog protein (Shh); test: small-molecule binders of Shh protein, primary screen, biochemical, small-molecule microarray, 635/667 nm fluorescence (AID 1151); conditions: small-molecule microarray binding, 635 nm fluorescence; higher = more signal;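 note: Shh protein binding to compounds spotted on small-molecule microarray slides; score combines spot fluorescence intensity with signal-to-noise across triplicate slides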
Compound,composite z-score [1],composite z-score [2],composite z-score [3],composite z-score [4],composite z-score [5],composite z-score [6],z-score [7],composite z-score (Lefty1),composite z-score [8],z-score [9],composite z-score [10],z-score [11],z-score [12],z-score [13],composite z-score [14],composite z-score [15],composite z-score (Torsin-1A (Homo sapiens) [16]),composite z-score (Torsin-1A (Homo sapiens) [17]),composite z-score [18]
CCCC[C@H]1OB(O)C[C@H]2C1=C(COC)C[C@H]1C(=O)N(Cc3ccccc3)C(=O)[C@H]12,-0.438,0.422,0.112,0.575,0.935,1.18,1.03,0.499,0.552,-1.22 (inactive),0.192,-0.273 (inactive),0.307 (inactive),-1.76 (inactive),-0.098,0.124,-0.0377,0.37,0.329
C=CCNC(=O)[C@@H]1[C@H]2C(=O)O[C@H](c3ccccc3)[C@H](c3ccccc3)N2[C@H](c2ccc(OCCO)cc2)[C@@]12C(=O)N(C(=O)OCCOC)c1ccc(C#CC3(O)CCCCCC3)cc12,0.166,1.2,0.262,0.827,1.18,0.833,-1,0.326,1.15,-2.35 (inactive),0.281,-6.19 (inactive),-0.87 (inactive),-1.59 (inactive),0.788,0.167,0.42,0.469,1.1
C[N+](C)(C)CCCCNC(=O)[C@@H]1C[C@@H]2C(=O)N3CCC[C@H]3C(=O)N2[C@@H]1c1cccc(OCCO)c1,2.72,0.143,0.275,-0.181,1.39,1.73,-0.0151,0.859,-0.392,-1.23 (inactive),0.256,-3.3 (inactive),-0.671 (inactive),-1.62 (inactive),-0.315,-0.128,0.725,1.03,1.84
CO[C@H]1COC(=O)CC=C[C@H](C)[C@@H](OC)COC(=O)CC=C[C@@H]1C,0.245,-1.11,-0.415,-0.706,0.956,1.29,1.35,0.817,-0.991,-1.38 (inactive),0.27,-0.909 (inactive),0.786 (inactive),-0.0885 (inactive),-0.538,-0.227,2.03,0.621,1.32
COCCOC(=O)N1C(=O)[C@@]2(c3ccccc31)[C@H](C(=O)N1CCc3cc(OC)c(OC)cc3C1)[C@H]1C(=O)O[C@H](c3ccccc3)[C@H](c3ccccc3)N1[C@@H]2c1ccccc1OCCO,1.86,1.18,0.989,0.938,1.13,0.349,0.679,0.762,1.02,-1.69 (inactive),0.0374,-3.27 (inactive),-0.183 (inactive),-1.12 (inactive),0.686,0.0228,0.435,0.243,1.38
NC(=O)NCC#Cc1ccc2c(c1)[C@]1(C(=O)N2)[C@H](C(=O)N2CCCCCCC2)[C@H]2C(=O)O[C@H](c3ccccc3)[C@H](c3ccccc3)N2[C@@H]1c1ccccc1OCCO,1.03,1.27,2.88,0.743,1.51,0.0779,0.209,1.32,1.59,-0.984 (inactive),1.58,-0.481 (inactive),-0.348 (inactive),-1.18 (inactive),3.38,2.01,1.73,1.53,0.81
CO[C@H]1COC(=O)[C@@H](C)NC(=O)CC=C[C@@H](C)[C@H](OC)COC(=O)CC=C[C@@H]1C,-0.31,-1.46,0.223,-1.07,1.34,1.63,2.3,1.66,-1.16,-1.38 (inactive),0.0227,-2.38 (inactive),-0.747 (inactive),-1.2 (inactive),0.0569,-0.39,1.45,1.69,2.21
COCCOC(=O)N1C(=O)[C@@]2(c3cc(C#CCC(C(=O)OC)C(=O)OC)ccc31)[C@H](C(=O)N1CCN(c3ncccn3)CC1)[C@H]1C(=O)O[C@H](c3ccccc3)[C@H](c3ccccc3)N1[C@@H]2c1ccc(O)cc1,1.55,1.19,0.89,0.65,0.51,0.393,1.95,0.72,1.07,-1 (inactive),0.117,-3.81 (inactive),-0.671 (inactive),-0.784 (inactive),0.043,0.0386,0.143,0.731,1.38
CCOC(=O)C[C@H]1[C@H](OC(=O)Cc2ccc3c(c2)OCO3)[C@@H](NC(=O)CC(C)C)c2cc(OCCCO)ccc2N1C(=O)c1ccccc1,-0.314,0.157,0.344,0.165,0.45,0.503,1.91,0.492,0.0122,-1.26 (inactive),0.416,-0.957 (inactive),0.162 (inactive),-1.48 (inactive),-0.195,0.126,-0.155,0.287,0.526
